Drawing on PubChem BioAssay AID1347426 (Functional Genomics Laboratory (NCATS/FGL), 2020), this text covers median seed-adjusted z-score for 49 sequences.

Hit rate of the full screen: of about 31,000 sequences, about 1,400 (4.5%) were called active. The full list was thinned out, with actives kept by preference. Unmarked numbers belong to inactive results.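 The calls were made as follows: active = median seed-adjusted z-score above 1 or below -1; inactive = the rest.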

The assay can be described thus: Novel Modifiers of Survival Motor Neuron (SMN) Protein: Gene Identification via Genome-wide siRNA Screen.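 Also: luminescence tracks full-length SMN protein made from the SMN2 reporter.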 Particulars: HEK293T SMN2-luciferase reporter, siRNA knockdown, 72 h; actives lie on both sides. In outline: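 HEK293T cells stably expressing an SMN2 splicing/cDNA-luciferase reporter were reverse-transfected with a druggable-genome siRNA library and read by luminescence at 72 hours; hits defined by MAD score above 1.0 or below -1.0.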
A general note: Reporter assays use an easily measured gene product as a stand-in for the process of interest.
Take GAGCAGGUGUUAUUAUGGATT against CLCN3: the median seed-adjusted z-score was -0.0801.

In the case of CAUGGGUGCUUAUAAGUCATT against IL1A, the median seed-adjusted z-score was 1.12 (active).

With GGAGUUAAGAAUAUUAUGATT against VAMP8, the median seed-adjusted z-score is -0.184.

As to GCUUUCUAUCGAUCCUCAATT against ZNF681, the median seed-adjusted z-score is 0.271.

For CUACCGUAACAACCGAAAATT against SCN10A, the median seed-adjusted z-score is -0.401.

For GCUCAGAUGUUAUUCGGGATT against SKIV2L, the median seed-adjusted z-score was 0.209.

CGGUAUCACCGUUGAUGAATT against ARID1A: the median seed-adjusted z-score was -1.14 (active).

As for CCACGUGUUUCAAAGCAGATT against GPR172B, the median seed-adjusted z-score is 0.184.

As for GGUAAGGCCUUAUAAUGUATT against KHK, the median seed-adjusted z-score was 0.

Consider AGCUAACAGCGGCUCAAGATT against NR1H2, for which the median seed-adjusted z-score was 0.069.

In the case of CACUUACGGUGUGAAAGGATT against SOX5, the median seed-adjusted z-score was 0.123.

Regarding GCCUAGGAGCGAGGACUUATT against DNAJC30, the median seed-adjusted z-score was 0.329.

As for GGGCUUUGAUAGGAAUGCATT against UBE2K, the median seed-adjusted z-score was 0.497.

Turning to GGUGCUACGUUAGACCAGUTT against SNRPA1, the median seed-adjusted z-score is -2.71 (active).

Consider CCCUCUACCUCGUCCGAAUTT against SIRPA, for which the median seed-adjusted z-score was -0.153.

Consider CAGUGGACUUCCAACCCAATT against SF3A1, for which the median seed-adjusted z-score was -1.09 (active).

Take ACACCACGCUCAACAUCAATT against ZBED1: the median seed-adjusted z-score is 0.0567.

For the sequence CGCCUUAUACUUUACCAAATT against MGC16703, the median seed-adjusted z-score is 0.55.

On to CAGUGUGGAUACUAAUAAATT against PMVK, for which the median seed-adjusted z-score was 0.269.

For the sequence GCUUUUGAACUAUUUGAUATT against CETN3, the median seed-adjusted z-score was -0.0815.

For the sequence CAAAUACAGUGAGGACAUUTT against GPR83, the median seed-adjusted z-score is 0.105.

In the case of GACCGACUCAGAUAUCAUUTT against SNRPA, the median seed-adjusted z-score was -2.09 (active).

CCAUCAGUACAUAUCCGAATT against ABCA8: the median seed-adjusted z-score is -0.666.

Turning to GGAUCAGCCGAGGAUGAAATT against PPP1R15A, the median seed-adjusted z-score is 0.539.

GGACUUGAGAGAUCUCUUUTT against DAB1: the median seed-adjusted z-score is 0.307.

For the sequence GCGAGUGUGAGAAAACAUUTT against ZFP3, the median seed-adjusted z-score is 0.

As for GGUUGGAUGCUAUAUACCATT against ROS1, the median seed-adjusted z-score is -0.0561.

On to CACUUAUUCUGGUCCUUCATT against ELOVL3, for which the median seed-adjusted z-score was 0.

Regarding GAGUGUGACUGGUAAAGUUTT against SMNDC1, the median seed-adjusted z-score is -1.54 (active).

In the case of CGGGCGAGUUUACUAUGUATT against ITCH, the median seed-adjusted z-score is 0.199.

For ACAUGCAGCUGGUAAGGAUTT against MFSD4, the median seed-adjusted z-score is -1.89 (active).

With GGUGGAGGACCAAACAGAATT against MGAT4B, the median seed-adjusted z-score was 0.0142.

Consider GGAAUUUCGGCACUCAGAATT against CHIT1, for which the median seed-adjusted z-score is -0.578.

With CUCUUUGACGUGUCUCAUATT against AMT, the median seed-adjusted z-score was -0.506.

Regarding CCAUCGAUGAUGACUGUAATT against ETFB, the median seed-adjusted z-score is 0.0669.

As to CGUGGAAUACUAGAGCAAATT against ACTL6A, the median seed-adjusted z-score was 1.11 (active).

Turning to GGCGAACUGUUUUAGAAGATT against CCNB2, the median seed-adjusted z-score is 0.0328.

GACUGACACGGAAUAGUGUTT against ZNF286A: the median seed-adjusted z-score was 0.0368.

On to CGCCUACACUCCUACGUGUTT against ZDHHC24, for which the median seed-adjusted z-score is -0.695.

Regarding GGCAUGAAGUGAAGGAUGATT against ZNF134, the median seed-adjusted z-score was -0.0978.

On to AGCAGGCUUUGAUCAUUGATT against FKBP6, for which the median seed-adjusted z-score was -1.12 (active).

As to CCAUCGUUUUGGUCUUGUATT against VN1R2, the median seed-adjusted z-score is -0.151.

For the sequence CCCUUUUACUAUUCAGCGATT against PPP4R2, the median seed-adjusted z-score is 0.211.

Consider GCAGGGUGCACAUAUCAUUTT against VNN3, for which the median seed-adjusted z-score was 0.343.

GCACUACUCCGAGAAGUUATT against NEK6: the median seed-adjusted z-score was -0.674.

On to GCUCAGUAUUUAAACAUCATT against COL9A2, for which the median seed-adjusted z-score is 0.0208.

As to CGUCUUUCCAGAAUUCAAATT against HGS, the median seed-adjusted z-score is 1.16 (active).

As to CUGUGAAAAUGGGACGGGATT against NDUFA6, the median seed-adjusted z-score was -0.457.

As for GCUACAUCCUGUUCGAGAATT against CYP27A1, the median seed-adjusted z-score was -0.391.
